Screening results (PubChem)
Rab9 prom act: activates the Rab9 promoter; Huh7 Rab9 promoter-luciferase reporter, luminescence, 24 h; AID 485297; Potency, µM (series often up to 9.22 µM), without a hit: at the top dose activation, negative = inhibition, usual class: activators; 320,000 tested, 2.8% active; further: % of control where 0% means no effect; nearly all actives have a fitted effect of over 60% in size
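Cell-based reporter: Huh7 stable for Rab9 promoter-driven luciferase, plated in reduced-serum medium with 10% FBS at 1500 cells/well, compound-treated 24 h at 37 °C, luminescence read after 10 min reagent.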
NPC1 prom act: NPC1 promoter activation; Huh7 NPC1 promoter luciferase reporter, 24 h; Potency, µM (series often up to 9.22 µM), for the others: at the top dose activation, usual class: activators; 320,000 tested, 2.4% active; further: % of control where 0% means no effect; nearly all actives have a fitted effect of over 60% in size
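Luminescence read-out of NPC1 promoter-driven luciferase in stably transfected Huh7 cells; compounds delivered in DMSO and left 24 h at 37C, 5% CO2, qHTS titration format.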
KinaseGlo FLuc: blocks Kinase-Glo luciferase, a counter-screen artifact | Kinase-Glo luciferase, ATP luminescence, 8 min | AID 1379 | Potency, µM (series often up to 38.3 µM), for inactives: top-dose activity change, negative = inhibition, hits mostly inhibitors | 200,000 tested, 0.28% active | Q27757; further: on the % scale 0 is the no-effect control and ±100 the full control effect; nearly all actives have a fitted effect of over 60% in size
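Substrate mix (final 50 mM imidazole pH 7.2, 50 mM KCl, 7 mM MgCl2, 10 uM ATP, 0.01% Tween 20, 0.05% BSA) plus pin-tool compound, then Kinase-Glo detection mix; 8 min ambient, luminescence read.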
ELG1 genotox: genotoxicity induction in ELG1-luciferase HEK293T cells; HEK293T ELG1-luciferase reporter, luminescence, 16 h; Potency, µM (highest dose often 46 µM), for inactives: at the top dose activity change, positive = activation, most hits filed as activators; 330,000 tested, 1.3% active; AID 504466; further: % of control where 0% means no effect; nearly all actives have a fitted effect of over 60% in size
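After overnight (16 hr) compound treatment at 37 °C, ELG1-luciferase HEK293T cells were lysed with ONE-Glo; luminescence quantified 30 min later at room temperature.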
SMN2 splice up: SMN2 splice variant enhancement | HEK293 SMN2-luciferase splicing reporter, luminescence, 30-36 h | Potency, µM (series often up to 46.1 µM), without a hit: at the top dose activity change, positive = activation, actives largely listed as activators | AID 1458 | 210,000 tested, 2.8% active; further: % of control where 0% means no effect; nearly all actives have a fitted effect of over 55% in size
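HEK293 cells carry an SMN2 minigene-luciferase reporter in which exon 7 inclusion puts luciferase in frame. Cells were seeded at 2000 cells/well, attached for 10-12 hours, then exposed to compounds for 30-36 hours at 37C before ONE-Glo luminescence.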
FLuc counter: counter-screen for miR-21 project: firefly luciferase inhibitors or activators. purified FLuc, Km substrates, luminescence inhibition. Potency, µM (highest dose often 57.5 µM), without a hit: at the highest dose activity change, negative = inhibition, actives largely listed as inhibitors. 360,000 tested, 6.9% active;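 further: plate controls were vehicle for no effect and reference inhibitor for full effect; nearly all actives have a fitted effect of over 55% in size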
Target sequence (P08659 whole entry, looked up): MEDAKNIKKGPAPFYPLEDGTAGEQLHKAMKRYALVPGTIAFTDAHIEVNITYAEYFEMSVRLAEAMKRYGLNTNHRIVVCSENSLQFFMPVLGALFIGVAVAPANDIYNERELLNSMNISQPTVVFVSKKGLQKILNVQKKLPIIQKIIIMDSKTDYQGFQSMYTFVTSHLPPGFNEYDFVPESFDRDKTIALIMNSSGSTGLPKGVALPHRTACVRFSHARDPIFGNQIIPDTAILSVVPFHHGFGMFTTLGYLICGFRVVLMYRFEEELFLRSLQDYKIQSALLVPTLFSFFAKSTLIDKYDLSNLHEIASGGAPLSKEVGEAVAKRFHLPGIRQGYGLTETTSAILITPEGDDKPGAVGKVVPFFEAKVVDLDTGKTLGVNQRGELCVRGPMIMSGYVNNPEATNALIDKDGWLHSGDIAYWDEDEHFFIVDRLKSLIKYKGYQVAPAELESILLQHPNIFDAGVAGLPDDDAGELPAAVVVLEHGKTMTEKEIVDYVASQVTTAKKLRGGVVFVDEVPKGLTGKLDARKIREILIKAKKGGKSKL
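Purified P. pyralis luciferase, 10 nM final, with Km-level 10 uM D-luciferin and 10 uM ATP in 50 mM Tris acetate pH 7.5, 10 mM Mg acetate, 0.01% Tween-20, 0.05% BSA; 6-point qHTS titration about 60 µM downward; luminescence read.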
* hit, by the source's call; ? = inconclusive; . = not tested or not shown; [ ] = another dose, or the depositor's remark. A selection: hits, their analogues and other compounds. The true share with any hit is near 7.5%. The call rests on the fitted dose curve; in most records, active means well fitted curve in the direction sought with a large enough effect; inconclusive means small, poorly fitted or top-dose-only effect, or another doubt; inactive means no such curve, though single readings can be large; an effect the other way counts as inactive or inconclusive. Potency means the concentration at half of the fitted maximal effect.

SMILES	Rab9 prom act	NPC1 prom act	KinaseGlo FLuc	ELG1 genotox	SMN2 splice up	FLuc counter
Cc1ccnc(NC(=O)c2cccc(S(=O)(=O)N3CCN(c4ccccc4)CC3)c2)c1	?	20%	.	?	.	1.9µM*
O=C(Nc1ccon1)c1ccc(N2CCCCC2)c([N+](=O)[O-])c1	2µM*	2.8µM*	7%	16%	14µM*	12µM*
COc1ccc(-n2nc(C(=O)Nc3cc(C)ccn3)c3c4ccccc4n(C)c3c2=O)cc1	.	.	.	.	7%	1%
COc1ccc(-c2c(C)c3ccc(O)c(CN4CCCCC4)c3oc2=O)cc1OC	.	.	.	.	.	3%
CCOc1ccc(N=c2scc(-c3ccc(OC)cc3)n2CCO)cc1	-7%	3%	0%	11%	-97%	1%
Cc1ccc(C)c(N2CCN(C(=O)Cn3ncc4c(=O)oc5ccccc5c43)CC2)c1	.	.	.	.	-14%	-8%
N#Cc1cccc(NC(=O)Nc2cccs2)c1	15%	19%	-5%	-1%	-18%	15µM*
CC(C)(C)c1ccc(C(=O)N/C(N)=N/c2nc3ccccc3o2)cc1	-13%	-3%	-2%	-6%	-54%	?
O=C(Nc1ccc(Cl)cc1)NC1CCCCC1	2.5µM*	1.1µM*	-2%	20%	11µM*	?
O=C(NCCN1CCCCC1)c1ccc(Cc2nc3ccccc3[nH]2)cc1	.	.	-3%	.	.	.
O=C(CSc1nc2ccsc2c(=O)n1Cc1ccccc1Cl)NCc1ccc(Cl)cc1	.	.	.	.	.	0%
Cc1c(CC(=O)NCC(=O)O)c(=O)oc2cc3occ(-c4ccccc4)c3cc12	-3%	-4%	.	2%	.	24µM*
Cn1c(N)c(C(=O)c2cc(-c3ccccc3)nc3ccccc23)c(=O)n(C)c1=O	9%	14%	-12%	?	11µM*	5.4µM*
C=CCN=C(NC#N)SCC(=O)c1cccc(OC)c1	?	3.5µM*	12%	6%	?	?
COc1ccc(-c2nnc(SCc3nc4ccccc4s3)n2C(C)C)cc1	?	25%	2%	?	29%	?
Cc1cc(C)cc(NC(=O)C2CCCN(c3ncccn3)C2)c1 (configuration not stated)	-1%	-2%	.	-10%	.	-2%
COc1ccc2cc(-c3nnc(Nc4ccccc4)s3)c(=O)oc2c1	.	.	.	.	.	2%
CCn1c(SCc2nc3ccccc3s2)nnc1-c1cccs1	?	18%	-5%	?	?	15µM*
COC1OC2COC(c3ccccc3)OC2C(O)C1O (configuration not stated)	.	.	2%	.	.	.
CCCCCCCCNC(=S)NCCN1CCCCC1	-3%	-2%	-1%	-3%	-12%	2%
Cn1c(SCC(=O)Nc2cccc(S(=O)(=O)NC3=NCCCCC3)c2)nnc1-c1ccncc1	0%	-4%	2%	0%	3%	0%
O=C(CC1=NCCNC(c2ccccc2)C1)c1ccccc1O (configuration not stated)	?	17%	11%	9%	11µM*	0%
Clc1ccc(-n2ncc3c(N4CCCC4)ncnc32)cc1	0.32µM*	0.5µM*	-2%	0.18µM*	-75%	0.34µM*
COc1ccccc1C(=O)Oc1ccc(C(C)C)cc1	-1%	-3%	0%	?	-7%	9.5µM*
CCOc1ccccc1Nc1ncnc2c1cnn2-c1ccc(C)cc1	.	.	.	.	.	15µM*
SMILES	Rab9 prom act	NPC1 prom act	KinaseGlo FLuc	ELG1 genotox	SMN2 splice up	FLuc counter
O=C(CCCCCNC(=O)N1CCn2c1nc1ccccc12)NCc1ccccc1Cl	0%	-7%	.	-3%	.	15µM*
COc1ccccc1CNC(=O)c1oc2ccc3c(c2c1C)C(=O)CC(C)(C)O3	.	.	.	.	13%	5.4µM*
O=C(Cc1nc2ccccc2[nH]c1=O)c1ccccc1	1.4µM*	3.2µM*	-20%	?	11µM*	3.4µM*
Cc1nc2ccccc2c2oc(C(=O)N3CCC(C)CC3)cc12	14%	13%	.	0%	.	?
O=C(c1ccccc1)c1cnc(-c2ccccc2)s1	0.32µM*	0.5µM*	-25%	2.1µM*	13µM*	1.2µM*
CCc1ccccc1NC(=O)Cn1nnc(-c2nc(-c3ccncc3)no2)c1N	.	.	.	.	.	-1%
Cc1ccc(NC(=O)N2CCc3cc(S(=O)(=O)N4CCC(C)CC4)ccc32)cc1C	.	.	.	.	-5%	6%
O=C(CNc1ccccc1)N/N=C/c1ccc2c(c1)OCO2	3%	5%	1%	2%	7%	?
C/C(=N\OCc1cccc(C(=O)O)c1)c1ccc(Cl)cc1	0.089µM*	?	.	?	.	0.095µM*
CC(C)NC(=O)N1CCC2(CC1)CCN(C(=O)c1ccncc1)CC2	.	.	-3%	.	-4%	.
CCN(CC)c1ccc(CNc2ccc(Br)cn2)cc1	26%	?	0%	10µM*	?	?
CCc1cc(=O)oc2c(C)c(OCC(=O)Nc3ccc(S(=O)(=O)N(CC)CC)cc3)ccc12	.	.	.	.	-17%	5%
O=C(O)c1ccc(Cl)c(S(=O)(=O)Nc2ccccc2C(=O)Nc2ccc(Cl)cc2)c1	16%	14%	.	10%	.	27µM*
O=C(N/N=C1/CCc2ccccc21)C1CC1	18%	7%	-4%	?	22%	?
CC(C)(C)OC(=O)C[C@@H]1C/C=C\C[C@H](CC(=O)N(CCO)Cc2ccccc2)C(=O)NC[C@H](c2ccccc2)OC1=O	.	.	.	-5%	.	.
CC(C)c1ccc(Cc2cn3cc(-c4cc5ccccc5oc4=O)nc3s2)cc1	.	.	.	.	-25%	-17%
COc1ccc(/C(N)=N/OC(=O)CCCc2ccccc2)cc1OC	-7%	-1%	-4%	-1%	13%	?
CC(C)(C)c1ccc(NC(=O)C2=CC=CN3CCS(=O)(=O)N=C23)cc1	?	30%	.	?	.	.
CC(=O)c1cccc(NC(=O)c2ccc3c(=O)n4c(nc3c2)CCCCC4)c1	23%	14%	-1%	-6%	14%	15µM*
CC(C)(C)C(=O)Nc1ccc(C(=O)Nc2cc(NC(=O)c3ccc(NC(=O)C(C)(C)C)cc3)cc(C(=O)O)c2)cc1	30%	18%	.	12%	.	4.3µM*
COc1ccc(-c2noc(CSc3nnc(-c4ccncc4)n3-c3ccccc3)n2)cc1	.	.	.	.	-68%	-15%
Cc1cc(C)n(-c2ccc(C(=O)NC3=NCCS3)cc2)n1	3.2µM*	?	-3%	?	?	15µM*
O=C1c2sc3nc4ccccc4n3c2C(=O)N1c1ccccc1Cl	14%	-3%	0%	1%	?	?
COc1ccc(CCNC(=O)c2[nH]c(C)c(C(C)=O)c2C)cc1OC	3%	2%	4%	-1%	?	6%
